Test [1] can be described thus: Cytotoxicity counterscreen for inhibitors of SARS-CoV-2 cell entry (AID 1645845). Further: nearly all actives have a fitted effect of over 50% in size. The settings on record: cell viability (SARS-CoV-2 entry assay cells); series mostly up to 57.1 µM. In a few lines:
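After a 15 min room-temperature ATPLite 1step step, luminescence reflected ATP remaining in HEK293-ACE2 cells exposed to compound for 1 h plus 48 h at 37 C, with percent activity set by cell and no-cell controls.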
On the technique in general: Counterscreens check selectivity or assay interference.

Test [2] in a line: Primary qHTS to identify inhibitors of SARS-CoV-2 cell entry (AID 1645846). Further: nearly all actives have a fitted effect of over 45% in size. Further: potency means the concentration at half of the fitted maximal effect. The following applies: SARS-CoV-2 pseudovirus cell entry assay, luminescence; activity change, negative = inhibition: at 57.1 µM (top of the series) unless noted; series mostly up to 57.1 µM. In a few lines: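 Using luciferase-reporting pseudoviruses carrying Wuhan-Hu-1 spike, the screen tracks entry into stably ACE2-expressing cells over 48 hr. Activity is expressed relative to spike particles versus particles lacking any fusion protein.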
A general note: Quantitative high-throughput screening tests each substance at several concentrations.

Inconclusive results are not listed. Where a call stands in place of a potency, no number is given. The source made the active and inactive calls. The call rests on the fitted dose curve.

Take `CC(C)(C)NCC(O)c1cc(O)cc(O)c1` (stereo unspecified): the Potency result in test [1] and in test [2] was “inactive” throughout.

Turning to `CC[N+](CC)(CCNC(=O)C(=O)NCC[N+](CC)(CC)Cc1ccccc1Cl)Cc1ccccc1Cl`, the Potency result in test [1] and in test [2] was “inactive” each time.

For `CNCCCC12CCC(c3ccccc31)c1ccccc12`, the Potency result in test [1] is “inactive”. Also, the Potency in test [2] is 28.2 µM (active).

These data come from PubChem BioAssay (NCATS).
